The values below come from PubChem BioAssay (NCI).

The panel holds about 83,000 compounds, 20% with a hit somewhere; the sample as a whole holds those more often.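 Values shown are percent growth following 48 h exposure of cells in 96-well plates to a single concentration of compound; below 10 was considered active.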 Calls of active or inactive are those of the source.

The test system of this assay is HCT-116 colon. As to the kind of experiment: NCI-60 one-dose screen, 48 h (100 = growth as untreated, 0 = no growth, -100 = all killed). The settings on record: 10 µM.
On to `CN1C(=O)N(C)C2SC(N/N=C/C=C/c3ccccc3)=NC21` (configuration not stated), for which the growth was 71.6% (inactive).

Regarding `Cc1ccc(NC(=O)c2ccc(-n3c(=O)[nH]c4ccccc4c3=O)cc2)cc1`, the growth is 92.4% (inactive).

Take `COc1cccc(/C=N/NC(=O)c2ccc3nc(-c4ccc(Cl)cc4)[nH]c3c2)c1O`: the growth is -90.3% (active).

Turning to `COc1ccc2[nH]c(=O)c(CSc3nccc(-c4ccc(Cl)cc4)n3)cc2c1`, the growth is -30.5% (active).

As for `COc1ccc2ncc(C#Cc3cncc(C(=O)Nc4ccc(CN5CCN(C)CC5)c(C(F)(F)F)c4)c3)n2n1`, the growth was -43.6% (active).

Take `O=C(CS(=O)(=O)c1oc(-c2ccc(Cl)cc2)nc1S(=O)(=O)c1ccccc1)N1CCCC1`: the growth was 0.106% (active).

As to `CC1=N/C(=C\c2ccc(N(C)C)cc2)C(=O)N1CCc1ccc(S(N)(=O)=O)cc1`, the growth was 94.3% (inactive).

As to `CCN1CCN(c2ccc(NC(=O)Nc3ccc(-c4cc(C(=O)NC(C)C)c5ncccc5n4)cc3)cc2C(F)(F)F)CC1`, the growth was -94% (active).

As for `O=C(c1ccc(Cl)cc1)C1[C@H](c2ccccc2Br)[C@@H](c2ccccc2)NC12C(=O)Nc1ccccc12` (some centres not stated), the growth is 16.3% (inactive).

As to `CN1CCN(c2ccc(Nc3nc(NCCCNC(=O)C4CCCCC4)c4sccc4n3)cc2)CC1`, the growth is 30.8% (inactive).

Regarding `CC1(c2ccccc2)NC(=O)N(CC(=O)Nc2ccc(C(=O)/C=C/c3ccc(Cl)cc3)cc2)C1=O` (configuration not stated), the growth is -69.1% (active).

Consider `CC(C)c1ccc(C(=O)Nc2sc3c(c2C(N)=O)CCC(=O)C3=O)cc1`, for which the growth was 91.9% (inactive).

As to `O=c1c2ccccc2nc(COc2ccccc2)n1/N=C/c1ccc(N2CCOCC2)cc1`, the growth was 52.5% (inactive).

As to `CCN1CCN(Cc2ccc(NC(=O)c3cccc(-n4cc(-c5ccc(NC(C)=O)nc5)nn4)c3)cc2C(F)(F)F)CC1`, the growth is 86.3% (inactive).

For `CCOC(=O)C1NN(c2ccc(S(N)(=O)=O)cc2)c2nc3nc(-c4cccs4)cc(-c4cccs4)c3c(=O)n21` (configuration not stated), the growth is 81.2% (inactive).

Regarding `CN1CCN(c2ccc(C(=O)/C=C/c3cc(Br)ccc3F)cc2)CC1`, the growth is 1.2% (active).

Take `CN(CCF)c1ccc(/C=C/C(=O)c2ccc(N)cc2O)cc1`: the growth was 73% (inactive).

For `CC1(C)CC[C@]2(C(=O)O)CC[C@]3(C)C(=CC[C@@H]4[C@@]5(C)C/C(=C/c6ccncc6)[C@H](O)C(C)(C)[C@@H]5CC[C@]43C)[C@@H]2C1`, the growth was 26% (inactive).

For the compound `CN(C)c1cccc2c(S(=O)(=O)Nc3cccc(-c4csc(NC(=O)CCCCCN5CCN(c6cc7c(cc6F)C(=O)N(C6CCC(=O)NC6=O)C7=O)CC5)n4)c3)cccc12` (configuration not stated), the growth was 68.3% (inactive).

As to `O=C(CSc1nnc(-c2ccc3nc(-c4ccccc4)[nH]c3c2)o1)Nc1ccc(Br)cc1`, the growth is 19.1% (inactive).

Take `CCNCCCn1c2c(c3cc(OC)c(OC)cc3c1=O)C(=O)c1cc3c(nc1-2)OCO3`: the growth is -70.2% (active).

`Cn1c(O)c(N=Nc2nc(-c3cc4ccccc4oc3=O)cs2)c2cc(Br)ccc21`: the growth was 48.9% (inactive).

As to `Clc1ccc(/C=N/Nc2ncnc3sc4c(c23)CCN(Cc2ccccc2)C4)cc1`, the growth is -93.5% (active).

In the case of `Cc1ccc(CSc2nc(-c3ccc(F)cc3)c(C#N)c(=O)[nH]2)cc1`, the growth was 98.5% (inactive).

With `COc1csc(/C=N/NC(=O)c2[nH]c3ccc(Br)cc3c2-c2ccccc2)c1`, the growth was -29.4% (active).

`CCOC(=O)N/C(=C1/OCCN1C)[P+](c1ccccc1)(c1ccccc1)c1ccccc1`: the growth is 75.1% (inactive).

For `COc1ccc(/C=C/C(=O)c2ccc(S(=O)(=O)NCCNc3nc(Nc4ccc(F)cc4)nc(N(C)C)n3)cc2)cc1`, the growth is -67% (active).

For `N#Cc1c(NC(=O)c2ccc(C(F)(F)F)c(Cl)c2)sc2c1CCC(=O)C2`, the growth is -44.9% (active).

Regarding `O/N=C(\CSc1nnc(-c2c[nH]c3ccccc23)n1-c1ccccc1)c1ccc(Cl)cc1`, the growth is 0.742% (active).

In the case of `CN1CCCN(Cc2ccc(C(=O)Nc3cccc(Nc4ccc5c(O)cccc5n4)c3)cc2C(F)(F)F)CC1`, the growth is -67.4% (active).

With `O=c1[nH]c2ccccc2cc1CSc1ccc(Nc2nccc(-c3ccc(C(F)(F)F)cc3)n2)cc1`, the growth was 6.96% (active).

With `O=c1cc(-c2ccccc2)oc2cc(OCCCCNCc3ccccc3)cc(O)c12`, the growth was -73.7% (active).

Consider `COc1ccccc1[C@H]1C(C(=O)c2ccc(Cl)cc2)C2(N[C@@H]1c1ccccc1)C(=O)Nc1ccc(Cl)cc12` (some centres not stated), for which the growth was 10.1% (inactive).

Turning to `N#Cc1c(Cl)nc(SCc2ccc(F)cc2)nc1-c1ccc(F)cc1`, the growth is 81.5% (inactive).

Regarding `Cc1cc2c(c(O)c1Br)-c1ncoc1C(=O)[C@]1(C)CC[C@H](C(C)C)[C@H]21`, the growth was 31.1% (inactive).

Turning to `O=C1Nc2ccc(Cl)cc2/C1=C/c1ccc(OCc2ccccn2)cc1`, the growth was 28.5% (inactive).

Regarding `O=c1[nH]c2ccccc2cc1CSc1ccc(Nc2nccc(-c3ccc4c(c3)OCO4)n2)cc1`, the growth is 84.1% (inactive).
